MEP2-GFP yeast: modulators of MEP2-GFP levels in yeast, primary screen, S. cerevisiae, multiplex flow cytometry, MLPCN library; GFP response vs DMSO, % at 10 µM; AID 2016, 2009; S. cerevisiae MEP2-GFP strain, 3 h; 100% = DMSO control level; hit rate 0.51% among 330,000;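 active = GFP response versus DMSO above a set limit, roughly screen mean plus 3 SD, cut at about 180% in these data; inconclusive = fewer than 70 cells counted for a yeast strain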;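 note: median GFP fluorescence of the barcode-gated MEP2-GFP cells per well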
RPL19A TOR yeast: RPL19A-GFP expression modulators in yeast, primary screen, cell-based, S. cerevisiae, multiplex flow cytometry, MLPCN; S. cerevisiae RPL19A-GFP strain, 3 h; stronger effect = lower value; percent response vs DMSO, % at 10 µM; hit rate 0.3% among 330,000;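 active = percent response vs DMSO below 50%; inconclusive = fewer than 70 events counted for the yeast strain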;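 note: median channel GFP fluorescence of the barcoded RPL19A-GFP strain; ratio of sample median GFP to plate DMSO average so 100% = DMSO; lower means less RPL19A-GFP as with rapamycin TOR inhibition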
AGP1-GFP MLPCN: modulators of AGP1-GFP expression in yeast TOR pathway, primary screen, cell-based, multiplex flow cytometry, S. cerevisiae, MLPCN library. AID 2066, 2009. hit rate 0.02% among 320,000. GFP response vs DMSO, % at 10 µM. 3 h; GFP as percent of DMSO wells;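 active = GFP response relative to DMSO above a set limit, near screen average plus 3 SD, cut at about 150% in these data; inconclusive = fewer than 70 cells counted for the yeast strain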;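 note: median GFP channel fluorescence of the gated AGP1 strain per well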
CIT2 TOR yeast: modulators of CIT2-GFP expression in yeast, primary screen, S. cerevisiae, GFP fusion, multiplex flow cytometry, MLPCN library. AID 2029, 2009. GFP response vs DMSO, % at 10 µM. hit rate 0.065% among 320,000. S. cerevisiae CIT2-GFP strain, 3 h; 100 means same as DMSO wells;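 active = GFP response relative to DMSO above a set limit, near the screen mean plus 3 SD, cut at about 150% in these data; inconclusive = Fewer than 70 cells measured for a yeast strain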;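 note: ratio of well median GFP fluorescence to mean of DMSO wells on the plate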
LAP4 TOR yeast: modulators of LAP4-GFP expression in yeast, primary screen, S. cerevisiae, multiplex flow cytometry, MLPCN library; GFP response vs DMSO, % at 10 µM; 3 h; median GFP as percent of DMSO wells; hit rate 0.34% among 320,000;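 active = GFP response vs DMSO above a set limit, about the screen mean plus 3 SD, cut at about 150% in these data; inconclusive = under 70 cell events counted for the yeast strain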
Active calls of the source: *; [ ] = dose if it differs, or a comment. Hits are enriched below; roughly 0.89% of the tested compounds scored in any of these assays.

CN(C(=O)CSc1nc(O)cc(=O)n1C1CCCC1)c1ccccc1 was read as MEP2-GFP yeast 270*[may fluoresce violet], RPL19A TOR yeast 53, AGP1-GFP MLPCN 19, CIT2 TOR yeast inconclusive and LAP4 TOR yeast 99.
For COc1ccc(NC(C)=O)cc1NC(=O)C1CCN(C(=O)Nc2ccccc2)CC1 the results were MEP2-GFP yeast 100, RPL19A TOR yeast 101, AGP1-GFP MLPCN 109, CIT2 TOR yeast 96 and LAP4 TOR yeast 102.
COc1ccc(NC(=O)CCC(=O)NCCO)cc1 was read as MEP2-GFP yeast 291*[may fluoresce violet], RPL19A TOR yeast 59, AGP1-GFP MLPCN 22, CIT2 TOR yeast inconclusive and LAP4 TOR yeast 102.
CN(CC(=O)Nc1ccccc1Cl)C(=O)CSc1nnc(N)s1 was read as MEP2-GFP yeast 129, RPL19A TOR yeast 40*[may fluoresce violet], AGP1-GFP MLPCN inconclusive, CIT2 TOR yeast inconclusive and LAP4 TOR yeast inconclusive.
For Cc1cc(/C([O-])=C(/C(=S)Nc2ccc(F)cc2)[n+]2ccccc2)c(C)n1-c1ccc(F)cc1 the results were MEP2-GFP yeast 101, RPL19A TOR yeast 96, AGP1-GFP MLPCN 104, CIT2 TOR yeast 93 and LAP4 TOR yeast 104.
`O=C(Nc1cc(Cl)c(Cl)cc1Cl)c1cccnc1` gave MEP2-GFP yeast 98, RPL19A TOR yeast 96, AGP1-GFP MLPCN 86, CIT2 TOR yeast 94 and LAP4 TOR yeast 89.
For COc1cccc(CCN2CCC(CNS(=O)(=O)c3cc(-c4cc(C)no4)ccc3C)CC2)c1 the results were MEP2-GFP yeast 163, RPL19A TOR yeast 15*[may fluoresce violet], AGP1-GFP MLPCN inconclusive, CIT2 TOR yeast inconclusive and LAP4 TOR yeast 64.
COc1ccc(S(=O)(=O)NCC(=O)N(CC(=O)NCc2ccco2)Cc2ccc(F)cc2)cc1 was read as MEP2-GFP yeast 187*, RPL19A TOR yeast 84, AGP1-GFP MLPCN 93, CIT2 TOR yeast 92 and LAP4 TOR yeast 148.
`COC(=O)c1ccc(C2Nc3cccc4cccc(c34)N2)cc1` gave MEP2-GFP yeast 102, RPL19A TOR yeast 96, AGP1-GFP MLPCN 102, CIT2 TOR yeast 74 and LAP4 TOR yeast 152*.
Screening CC(C)(C)OC(=O)N1CCC(NC(=O)c2ncn(Cc3ccccc3)c2C(=O)NC2CCN(C(=O)OC(C)(C)C)CC2)CC1 returned MEP2-GFP yeast 94, RPL19A TOR yeast 100, AGP1-GFP MLPCN 96, CIT2 TOR yeast 88 and LAP4 TOR yeast 93.
Screening CCC(=O)Nc1cc2c(cc1C(=O)CC)OCCO2 returned MEP2-GFP yeast 200*[may fluoresce violet], RPL19A TOR yeast 42*[may fluoresce violet], AGP1-GFP MLPCN inconclusive, CIT2 TOR yeast inconclusive and LAP4 TOR yeast 97.
`Cc1ccc(C)c(NC(NC(=O)c2ccccn2)C(Cl)(Cl)Cl)c1` (configuration not stated) gave MEP2-GFP yeast 95, RPL19A TOR yeast 95, AGP1-GFP MLPCN 99, CIT2 TOR yeast 99 and LAP4 TOR yeast 97.
Screening Cc1cc(=O)oc2c3c(cc(OCC(=O)Nc4ccc(CCO)cc4)c12)OC(C)(C)CC3 returned MEP2-GFP yeast 209*[may fluoresce violet], RPL19A TOR yeast 41*[may fluoresce violet], AGP1-GFP MLPCN inconclusive, CIT2 TOR yeast inconclusive and LAP4 TOR yeast 90.
`CCn1c(=O)c(C(=O)Nn2c(C)nc3ccccc3c2=O)c(O)c2ccccc21` gave MEP2-GFP yeast 101, RPL19A TOR yeast 52, AGP1-GFP MLPCN 75, CIT2 TOR yeast 122 and LAP4 TOR yeast 96.
`O=C(O)c1c[nH]c2ccc(S(=O)(=O)N3CCOCC3)cc12` gave MEP2-GFP yeast 252*[may fluoresce violet], RPL19A TOR yeast 15*[may fluoresce violet], AGP1-GFP MLPCN inconclusive, CIT2 TOR yeast inconclusive and LAP4 TOR yeast 79.
COc1ccccc1NC(=S)N1CCC(NC(=O)c2ccco2)CC1 was read as MEP2-GFP yeast inconclusive, RPL19A TOR yeast 24*[may fluoresce violet], AGP1-GFP MLPCN inconclusive, CIT2 TOR yeast inconclusive and LAP4 TOR yeast 137.
For COc1cccc(CNC(=O)C(CC(C)C)NC(=O)c2ccccc2C)c1 (configuration not stated) the results were MEP2-GFP yeast 102, RPL19A TOR yeast 103, AGP1-GFP MLPCN 98, CIT2 TOR yeast 104 and LAP4 TOR yeast 93.
`O=C(O)c1cccc(NC(=S)NC(=O)c2cccc(OCc3ccccc3)c2)c1` gave MEP2-GFP yeast 100, RPL19A TOR yeast 94, AGP1-GFP MLPCN 94, CIT2 TOR yeast 89 and LAP4 TOR yeast 116.
Screening CCCC(=O)Nc1nn(C)c2nc3c(C)cccc3cc12 returned MEP2-GFP yeast 565*[may fluoresce violet], RPL19A TOR yeast 39*[may fluoresce violet], CIT2 TOR yeast inconclusive and LAP4 TOR yeast 102.
CC(OC(=O)c1ccccc1CCc1ccccc1)C(N)=O (configuration not stated) was read as MEP2-GFP yeast 373*[may fluoresce violet], RPL19A TOR yeast 22*[may fluoresce violet], AGP1-GFP MLPCN inconclusive, CIT2 TOR yeast inconclusive and LAP4 TOR yeast 78.
`COc1cc(/C=C2\C(=O)ON=C2c2ccccc2)cc(Cl)c1O` gave MEP2-GFP yeast 111, RPL19A TOR yeast 112, AGP1-GFP MLPCN 109, CIT2 TOR yeast 108 and LAP4 TOR yeast 117.
For Cc1cc(C)c2c(N=NN3CCOCC3)[nH]nc2n1 the results were MEP2-GFP yeast 111, RPL19A TOR yeast 97, AGP1-GFP MLPCN 123, CIT2 TOR yeast 151* and LAP4 TOR yeast 109.
`O=S(=O)(/N=C(/Nc1ccc(F)cc1F)c1ccc(Cl)cc1)c1ccccc1` gave MEP2-GFP yeast 175*, RPL19A TOR yeast 83, CIT2 TOR yeast 126 and LAP4 TOR yeast 139.
Screening CCOCCOC(=O)Cn1cnc2scc(-c3ccc(C)cc3)c2c1=O returned MEP2-GFP yeast 109, RPL19A TOR yeast 102, AGP1-GFP MLPCN 99, CIT2 TOR yeast 102 and LAP4 TOR yeast 96.
For CS(=O)(=O)c1[nH]nc(-c2cccc(Cl)c2)c1C#N the results were MEP2-GFP yeast 112, RPL19A TOR yeast 103, AGP1-GFP MLPCN 104, CIT2 TOR yeast 106 and LAP4 TOR yeast 109.
`O=C(C1=C[C@H](C2CC2)C[C@H](OCCCCO)O1)N1CCOCC1` gave MEP2-GFP yeast 104, RPL19A TOR yeast 102, AGP1-GFP MLPCN 103, CIT2 TOR yeast 96 and LAP4 TOR yeast 96.
